Reference: PubChem BioAssay AID624352 (Sanford-Burnham Center for Chemical Genomics, 2012)
Among all 360,000 compounds or so, about 2,600 (0.72%) were called active. Many of the other results were omitted from the sample, so actives are more common in it than they were. Values without a mark were called inactive.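 The calls were made as follows: active = inhibition of the luminescence signal of 40% or more relative to plate controls, in a single-dose primary screen at 18.75 µM; inactive = the rest.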

Assay: blockers of HIF-2a driven luciferase – luminescence, 786-0 RCC cells, primary screen (AID 624352)
Conditions: 786-0 RCC cells HIF-2a reporter, overnight, at 18.8 µM, hits give high values

| SMILES | inhibition |
| --- | --- |
| Cc1cc(Cl)c(S(=O)(=O)NCCC(=O)O)cc1OCC(N)=O | 0.473% |
| O=C(c1ccccc1Cl)N(Cc1ccccc1F)N1C(=O)CCCC1=O | 16.7% |
| CCCc1cc(-c2n[nH]c(=S)n2CC)c2ccccc2n1 | 25.6% |
| CCN(CC)CC(=O)Nc1sc2c(c1C(=O)c1ccccc1C)CCC2 | 31.1% |
| CC(C)(O)C1=C[N+](=O)CC=C1 | -0.393% |
| CC[C@@H](C)[C@H](NC(=O)CCc1c(C)c2cc3c4c(oc3c(C)c2oc1=O)CCCC4)C(=O)O | 56.9% (active) |
| COC(=O)c1c(NC(=O)CCN2CCOCC2)sc2c1CCCC2 | 5.82% |
| Nc1cccc(OCCCCCOc2cccc(N)c2)c1 | -55.8% |
| O=C(c1ccc(Cl)c(S(=O)(=O)N2CCCCCC2)c1)N1CCN(c2ccc(O)cc2)CC1 | 11.3% |
| S=C(c1ccc(-c2ccccc2)o1)N1CCCCC1 | -291% |
| CCCCCCCCCCOC(=O)C[N+](C)(C)CC1CCCCC1O (configuration not stated) | 7.58% |
| O=C1CCC(CCC(=O)N2CCCC(C(=O)c3ccc(Cl)cc3)C2)=NN1 (configuration not stated) | -12.6% |
| c1ccc(-n2cccc2)c(N2CCCCC2)c1 | 13.2% |
| COc1ccc(-c2oc3ncn(Cc4ccco4)c(=N)c3c2-c2ccc(OC)cc2)cc1 | 8.92% |
| COCCNC(=O)CN(Cc1ccco1)C(=O)CCC(=O)Nc1nccs1 | 3.02% |
| Cc1c(CCC(=O)N[C@@H](CC(C)C)C(=O)O)c(=O)oc2c(C)c3oc4c(c3cc12)CCCC4 | 31.2% |
| CC(=O)Nc1ccc(C(=O)CSc2nnc(Cc3ccccc3)o2)cc1 | -43.3% |
| CCOc1cccc(NC(=O)Cn2nc(-c3ccc4c(c3)OCCO4)ccc2=O)c1 | 3.02% |
| CC1Cc2ccccc2N1C1=CC(=O)CC(C)(C)C1 (configuration not stated) | 9.32% |
| C=CCOc1ccc(/C=C2\SC(=S)N(CCC(=O)O)C2=O)cc1 | 90.6% (active) |
| Nc1c(-c2cccc(Cl)c2)cnn1-c1cccc([N+](=O)[O-])c1 | -139% |
| CCC(C)Cn1c(O)cc2nn(-c3nc4ccccc4s3)c(=O)c-2c1C (configuration not stated) | 80.9% (active) |
